HCV inhibitor: HCV inhibition | Huh7.5.1 HCVcc-Cre infection, luciferase reporter, 44 h | Potency, µM (highest dose often 41.8 µM), inactives show at the highest dose activity change, negative = inhibition, actives largely listed as inhibitors | actives 3.4% (n = 340,000) | AID 651820; note: potency is the fitted concentration of half-maximal effect; % is set by controls: 0 for no effect and ±100 for the full control effect
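Luciferase read-out (15 sec integration) after a 15 min room-temperature substrate step quantifies HCVcc-Cre infection. Cells, 1,000 per well, had compound added 4 h post-plating, then virus at ~0.5 moi, and were cultured 44 h.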
NS1 function inh: blocks influenza NS1 protein function | actives 0.4% (n = 270,000) | AID 2326 | Potency, µM (top dose mostly 46.1 µM), for the others: top-dose activity, positive = more growth; calls by dose curve; note: potency is the fitted concentration of half-maximal effect; actives are rising curves; nearly all actives have a fitted effect of over 50% in size
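OD600 was taken as the measure of yeast growth restored by compound in an NS1-expressing S. cerevisiae strain. Cells had been washed out of glucose medium and diluted 1:100 into galactose -URA medium, pH 6.0.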
Pf growth 96h: inhibits malaria parasite growth, 96 h; P. falciparum luciferase reporter growth, 96 h; Potency, µM (highest dose often 28.7 µM), without a hit: at the top dose activity change, negative = inhibition, most hits filed as inhibitors; AID 504834; actives 6.9% (n = 320,000); note: potency is the fitted concentration of half-maximal effect; % is set by controls: 0 for no effect and ±100 for the full control effect
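Two parasite generations (96 h, 37 C, 5% CO2) of compound exposure in infected erythrocytes (0.05% parasitemia, 2% hematocrit). Luciferase-reporter P. falciparum; decreased luminescence indicates inhibited growth, aimed at apicoplast-acting delayed death.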
AMA1-RON2 inh: AMA1-RON2 (P. falciparum) interaction inhibition; AlphaScreen AMA1-biotinylated RON2 peptide binding; Potency, µM (doses to about 58.2 µM), without a hit: at the top dose activity change, negative = inhibition, most hits filed as inhibitors; actives 0.2% (n = 360,000);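 note: potency is the fitted concentration of half-maximal effect; 0% = vehicle wells and -100% = peptide control; nearly all actives have a fitted effect of over 45% in size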
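AMA1 (3D7) with his tag at 25 nM final met compounds first, then biotinylated RON2 peptide at 25 nM; detection used donor plus acceptor beads, 10 µg/mL apiece, read by AlphaScreen after 30 min at room temperature.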
Pf growth 48h: P. falciparum growth inhibition at 48 hours (one generation); Potency, µM (top dose mostly 28.7 µM), for inactives: at the top dose activity change, negative = inhibition, most hits filed as inhibitors; P. falciparum luciferase growth in erythrocytes, 48 h; actives 5.9% (n = 310,000); AID 504832; note: potency is the fitted concentration of half-maximal effect; % is set by controls: 0 for no effect and ±100 for the full control effect
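Parasite viability was followed by luminescence of a genomically integrated firefly luciferase. Cultures held 0.1% parasitemia at 2% hematocrit (final), incubated under 5% CO2 at 37 C.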
SARS PLP yeast: inhibitors of SARS-CoV papain-like protease in yeast. Potency, µM (doses to about 32.9 µM), inactives show at the highest dose activity, positive = growth rescue, hits mostly activators. S. cerevisiae expressing SARS-CoV PLpro, growth rescue. actives 0.19% (n = 330,000); calls by dose curve; note: potency is the fitted concentration of half-maximal effect; 0% is about no effect; nearly all actives have a fitted effect of over 55% in size
NS1 inh valid: validation of influenza NS1 protein function inhibitors; activity change, negative = inhibition, % at 32.9 µM; shares compounds with NS1 function inh; AID 492980; 1,400 tested, under 10 active; influenza NS1 function cell assay, 15-point titration; calls by dose curve; note: 0% is about no effect
PR8 titer: influenza NS1 inhibitors: inhibition of influenza A/PR/8/34 replication; virus titer (log TCID50), log10 TCID50 at 5 µM; MDCK infected influenza A/PR/8/34, virus titer TCID50; hits give low values; actives 30% (n = 95); shares compounds with NS1 function inh; call rule not given here
* = called active by the depositor; ? = inconclusive; nt = no result given; [ ] = another dose, or the depositor's remark. This is a sample that favours compounds with a hit; in the whole collection about 12% have one here. Unless noted, calls come from the whole dose curve; as a rule, active = well fitted curve in the direction sought with a large enough effect; inconclusive = small, poorly fitted or top-dose-only effect, or another doubt; inactive = no such curve, though single readings can be large; an effect the other way counts as inactive or inconclusive.

SMILES	HCV inhibitor	NS1 function inh	Pf growth 96h	AMA1-RON2 inh	Pf growth 48h	SARS PLP yeast	NS1 inh valid	others
Cn1c(SCC(=O)c2ccc3c(c2)Cc2ccccc2-3)nnc1-c1cccc(N)c1	-17%	?	?	2%	?	-28%	34
CC(C)CC(=O)NC(NC(=S)Nc1sc2c(c1C#N)CCCC2)C(Cl)(Cl)Cl (stereo unspecified)	5%	7.1µM*	?	52%	28%	-2%	-12	PR8 titer=8.3
CCCCC1=CC2=CC(=O)C(C)(OC(=O)CC)C(=O)C2=CN1CCOC (stereo unspecified)	3%	?	21%	0%	?	-3%	8
CC1(C)SC(=S)N(NC(=O)Nc2ccccc2)C1N(O)C(=O)Nc1cccc2ccccc12 (stereo unspecified)	2%	22µM*	?	30%	?	4%	9
COc1ccc(C(=O)NCC(c2ccco2)N2CCc3ccccc32)cc1 (stereo unspecified)	?	nt	?	9%	?	-1%	nt
CCOc1ccccc1CNC(=O)CCCC(=O)n1nc(C)c2ccccc21	-2%	?	-1%	0%	21%	1%	?
O=C1CSC(c2ccccc2Cl)N1 (stereo unspecified)	26%	nt	8%	6%	-6%	-7%	nt
COc1ccccc1/C=C1\CCCC2=C1Nc1nnnn1C2c1ccccc1OC (stereo unspecified)	?	?	-20%	-7%	?	15%	?	PR8 titer=8.5
O=C(O)COCC(=O)N1CCN(c2cc(C(F)(F)F)nc3ccccc23)CC1	15%	-2%	10%	-4%	15%	0%	nt
CCCCOc1c(Br)cc(/C=C2\N=C(C)OC2=O)cc1OCC	0%	3.5µM*	52%	8%	6%	9%	-2
COc1ccccc1-c1coc2cc(O)cc(O)c2c1=O	1%	-108%	nt	-6%	4%	-17%	nt
CCOC(=O)C1=C(O)C(=O)N(C2CCCCC2)C1	-10%	1%	-7%	21%	32%	1%	nt
COCc1nnc(NC(C)=O)s1	17%	-2%	58%	-15%	40%	0%	nt
COc1ccc2nc(C(F)(F)C(F)(F)F)c(C#N)c(N)c2c1	-5%	7.9µM*	-13%	-12%	nt	8%	16
CCOc1ccc(N2CC(C(=O)NCCc3ccc(S(N)(=O)=O)cc3)CC2=O)cc1 (stereo unspecified)	14%	5%	48%	2%	35%	-4%	nt
CSc1ccc(S(=O)(=O)N2CCC(C(=O)Nc3cccnc3)CC2)cc1	8%	4%	-12%	0%	-22%	-2%	nt
O=C(c1cc2ccccc2o1)N1CCN(S(=O)(=O)c2cccs2)CC1	?	10µM*	?	4%	nt	8%	14
Cc1ccc(CNC(=O)COC(=O)c2ccc(S(=O)(=O)N3CCOCC3)cc2)cc1	3%	nt	nt	-7%	nt	6%	nt
COc1cc2c(cc1OC)C(C)N(Cc1ccc3c(c1)OCO3)CC2 (stereo unspecified)	3%	-3%	83%	-26%	58%	1%	nt
O=C(Cc1ccc(Cl)cc1)Nc1ccc(N2CCN(C(=O)c3ccco3)CC2)c(Cl)c1	?	0.28µM*	-10%	-21%	12µM*	-1%	?
COc1cccc(NC(=O)Cc2nnc(SCC(=O)c3ccccc3)n2C)c1	9%	7.9µM*	nt	4%	-60%	-2%	-5
O=C1CC(Nc2ccc(N3CCOCC3)cc2)C(=O)N1c1cccc(C(F)(F)F)c1 (stereo unspecified)	?	11µM*	1%	1%	?	-9%	4

Screening data from PubChem.
